# Screening data as filed in PubChem BioAssay.
# The list is not random: actives were taken first. Their share in the collection is about 0.45%.
# Menin MLL FP FL: displaces fluorescein MLL peptide from human menin. 290,000 tested, under 10 active. AID 1766. FP activity change, % at 61.4 µM. Fluorescence polarization, fluorescein-MLL peptide displacement from menin; active = well fitted curve in the direction sought with a large enough effect in the polarisation, not every such curve was filed as active; inconclusive = small, poorly fitted or top-dose-only effect, or effect the other way, or a change in a side signal; inactive = no such curve, though single readings can be large or run the other way; the % refers to the polarisation; note: % of control where 0% means no effect
# aGlu spleen mod: inhibitors or activators of human alpha-glucosidase in spleen homogenate; 0.006% of 240,000 active; Potency, µM (top dose mostly 79.9 µM), for the others: at the top dose activity change, negative = inhibition, hits mostly inhibitors; P10253; human spleen homogenate, 4-MU-alpha-glucoside fluorescence; AID 2112;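 note: potency is the fitted concentration of half-maximal effect; 0% = enzyme with vehicle and -100% = no enzyme basal signal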
#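 Compounds were titrated against alpha-glucosidase in spleen homogenate at pH 5.0, with 1 mM 4-methylumbelliferyl substrate for 40 min at 37 C. Reactions were quenched with pH 10 NaOH/glycine and fluorescence measured.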
# GAA inh: blocks human lysosomal alpha-glucosidase; 0.005% of 200,000 active; AID 1466; purified human GAA, 4-MU-alpha-glucoside fluorescence; P10253; Potency, µM (series often up to 76.9 µM), without a hit: top-dose activity change, negative = inhibition, hits mostly inhibitors;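 note: potency is the fitted concentration of half-maximal effect; plate controls were uninhibited enzyme wells for no effect and no-enzyme background for full effect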
#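 Compounds are titrated up to 77 uM against 4 nM human enzyme. Substrate 4-methylumbelliferyl-alpha-D-pyranoside (400 uM) reacts 20 min at room temperature in pH 5.0 buffer; liberated 4-methylumbelliferone is read at 440 nm.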
# GAA glycogen: inhibitors or activators of human alpha-glucosidase glycogen cleavage; recombinant GAA, glycogen substrate, Amplex Red glucose oxidase fluorescence; Potency, µM (doses to about 76.4 µM), for the others: at the top dose activity change, negative = inhibition, actives largely listed as inhibitors; 0.38% of 300,000 active; AID 2100;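 note: potency is the fitted concentration of half-maximal effect; 0% = full enzyme reaction and -100% = no-enzyme basal signal; the screen sought inhibitors and activators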
#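 Natural-substrate format: glycogen cleavage by 4 nM human enzyme, glucose read by Amplex Red coupling (Ex 573, Em 610 nm). Normalized to enzyme and no-enzyme controls.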
# Menin-MLL TR inh: inhibitors of human menin-MLL interaction, mutant MLL peptide | 0.23% of 270,000 active | Potency, µM (highest dose often 61.6 µM), without a hit: at the top dose FP activity change, negative = inhibition, most hits filed as inhibitors | Menin + Texas Red MLL mutant peptide, fluorescence polarization | O00255 | AID 1768; active = well fitted inhibition curve with a large enough effect in the polarisation, with a control signal flat, not every such curve was filed as active; inconclusive = small, poorly fitted or top-dose-only effect, or effect the other way, or a change in a side signal; inactive = no such curve, though single readings can be large or run the other way; the % refers to the polarisation; note: potency is the fitted concentration of half-maximal effect; % of control where 0% means no effect
# Target sequence (O00255 whole entry, looked up): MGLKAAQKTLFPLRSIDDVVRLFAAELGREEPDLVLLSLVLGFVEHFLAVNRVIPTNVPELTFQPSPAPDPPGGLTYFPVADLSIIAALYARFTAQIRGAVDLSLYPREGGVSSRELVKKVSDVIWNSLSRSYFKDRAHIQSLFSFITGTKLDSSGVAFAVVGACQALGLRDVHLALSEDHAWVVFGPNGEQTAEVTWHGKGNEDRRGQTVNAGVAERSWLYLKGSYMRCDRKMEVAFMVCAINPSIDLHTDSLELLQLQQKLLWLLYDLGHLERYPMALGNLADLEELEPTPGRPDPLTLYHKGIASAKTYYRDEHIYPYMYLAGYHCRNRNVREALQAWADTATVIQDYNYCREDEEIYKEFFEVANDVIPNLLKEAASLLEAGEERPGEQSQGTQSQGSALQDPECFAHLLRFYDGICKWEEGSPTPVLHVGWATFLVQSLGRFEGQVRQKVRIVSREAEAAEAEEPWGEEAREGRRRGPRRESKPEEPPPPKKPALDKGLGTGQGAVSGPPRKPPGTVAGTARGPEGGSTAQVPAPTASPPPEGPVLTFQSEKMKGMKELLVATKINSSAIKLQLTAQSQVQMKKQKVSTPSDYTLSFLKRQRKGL
# MLL CXXC-DNA inh: MLL CXXC-DNA interaction inhibition. Q03164. MLL-CXXC / FITC-HOXA9 DNA fluorescence polarization. Potency, µM (series often up to 115 µM), for inactives: at the top dose activity change, negative = inhibition, most hits filed as inhibitors. 0.037% of 290,000 active; active = well fitted inhibition curve with a large enough effect in the polarisation, with a control signal flat, not every such curve was filed as active; inconclusive = small, poorly fitted or top-dose-only effect, or effect the other way, or a change in a side signal; inactive = no such curve, though single readings can be large or run the other way; the % refers to the polarisation; note: potency is the fitted concentration of half-maximal effect
#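 Steps: dispense CXXC domain solution (7 uM) → pin compounds or unlabeled HOX-A9 DNA control → 5 min ambient → add FLSN-HOX-A9 solution (50 nM) → spin → 30 min ambient → fluorescence polarization. Tris pH 7.5/NaCl/DTT/BSA buffer.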
# MLL CXXC Fl: disrupts human MLL CXXC domain binding to DNA | shares compounds with MLL CXXC-DNA inh | MLL CXXC-DNA binding, fluorescein FP | Potency, µM (titrated, usually from 345 µM), inactives show at the top dose activity change, negative = inhibition, most hits filed as inhibitors | 70% of 200 active | AID 624160; note: potency is the fitted concentration of half-maximal effect; nearly all actives have a fitted effect of over 80% in size
# MLL CXXC FP-TR: inhibitors of human MLL CXXC domain-DNA interaction, Texas Red format; AID 624161; Potency, µM (titrated, usually from 345 µM), inactives show at the top dose activity change, negative = inhibition, actives largely listed as inhibitors; shares compounds with MLL CXXC-DNA inh; 40% of 200 active; MLL CXXC-DNA binding, Texas Red fluorescence polarization; note: potency is the fitted concentration of half-maximal effect; % is set by controls: 0 for no effect and ±100 for the full control effect; nearly all actives have a fitted effect of over 75% in size
# MLL CXXC TRF: inhibitors of human MLL CXXC domain-DNA interaction, HTRF format; AID 624162; shares compounds with MLL CXXC-DNA inh; Potency, µM (doses to about 172 µM), for inactives: at the top dose activity change, negative = inhibition, usual class: inhibitors; 30% of 210 active; MLL CXXC-DNA binding, HTRF, biochemical; note: % is set by controls: 0 for no effect and ±100 for the full control effect; nearly all actives have a fitted effect of over 80% in size
# * = called active by the depositor; ? = inconclusive; . = not tested or not shown; [ ] = remark or other dose. Unless noted, calls come from the whole dose curve; as a rule, active = well fitted curve in the direction sought with a large enough effect; inconclusive = small, poorly fitted or top-dose-only effect, or another doubt; inactive = no such curve, though single readings can be large; an effect the other way counts as inactive or inconclusive.
SMILES,Menin MLL FP FL,aGlu spleen mod,GAA inh,GAA glycogen,Menin-MLL TR inh,MLL CXXC-DNA inh,MLL CXXC Fl,MLL CXXC FP-TR,MLL CXXC TRF
O=C1C(Cl)=C(NS(=O)(=O)c2ccc([N+](=O)[O-])cc2)C(=O)c2ccccc21,-2,1%,.,0%,.,50µM*,56µM*,100µM*,77µM*
COc1ccc(-c2csc(NC(=O)c3cc(-c4cccs4)nc4ccccc34)n2)c(OC)c1,.,-13%,?,-8%,.,-11%,.,.,.
O=C(O)c1ccc(NC2=C/C(=N/S(=O)(=O)c3ccccc3)c3ccccc3C2=O)cc1,-5,-10%,-5%,4%,?,?,?,?,77%
FC(F)(F)c1ccccc1-c1ccc2ncnc(NC3CCNCC3)c2c1,-3,8%,.,.,-8%,.,.,.,.
Cc1cc2oc(C(=O)Nc3ccc(S(=O)(=O)Nc4ncccn4)cc3)cc(=O)c2cc1C,.,.,.,2%[76.3 µM],.,.,.,.,.
CCc1cc2c(Nc3ccc(O)cc3)nc(C)nc2s1,-1,.,.,.,29%,-12%,.,.,.
C/C(=C\C(=O)c1ccccc1)Nc1ccc2c(c1)OCO2,2,4%,4%,16µM*,-9%,11%,.,.,.
